# Measurements from PubChem BioAssay AID1259374 (The Scripps Research Institute Molecular Screening Center, 2018).
# Among all 650,000 compounds or so, about 5,900 (0.91%) were called active. No stated cut-off is given here; in the data, active means inhibition above about 50%; inactive means the rest. The list comes from a sample in which actives are over-represented; it also holds similar structures and randomly drawn compounds.
# Molecular target: Microphthalmia-associated transcription factor (Homo sapiens) (UniProt O75030)
# Assay: MITF inhibitors, primary screen, biochemical, AlphaScreen, human (AID 1259374);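 further: 0% = vehicle wells with protein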
# Settings: AlphaScreen MITF homodimerization, bead proximity signal; at 2.6 µM; active compounds read high
# Sequence of Microphthalmia-associated transcription factor (Homo sapiens) (O75030 whole entry, looked up): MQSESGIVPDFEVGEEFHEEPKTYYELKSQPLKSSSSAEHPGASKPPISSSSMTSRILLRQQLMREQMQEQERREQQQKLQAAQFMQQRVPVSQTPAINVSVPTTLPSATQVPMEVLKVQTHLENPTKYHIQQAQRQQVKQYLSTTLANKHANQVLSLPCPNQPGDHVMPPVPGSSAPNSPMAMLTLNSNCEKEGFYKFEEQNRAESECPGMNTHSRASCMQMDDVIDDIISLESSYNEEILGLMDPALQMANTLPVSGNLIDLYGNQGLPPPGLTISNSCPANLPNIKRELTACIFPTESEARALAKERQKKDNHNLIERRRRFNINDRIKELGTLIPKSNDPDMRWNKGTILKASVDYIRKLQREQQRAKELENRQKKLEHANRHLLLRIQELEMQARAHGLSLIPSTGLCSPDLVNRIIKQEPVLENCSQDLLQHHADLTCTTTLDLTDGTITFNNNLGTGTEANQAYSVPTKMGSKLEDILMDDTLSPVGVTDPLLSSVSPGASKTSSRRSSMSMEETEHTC
row,Structure (SMILES),inhibition
1,Cc1cc(-c2cnc(N3CCCCC3)nc2C2CCNCC2)on1,-11% (inactive)
2,Cc1cc(N2CCCC2)nc(Nc2ccc(NC(=O)c3c(F)cccc3Cl)cc2)n1,8.34% (inactive)
3,Cc1ccc(C(=O)N/N=C\c2ccc(-c3ccc(Br)cc3)o2)cn1,8.68% (inactive)
4,O=C1OCCN1c1ccc(Nc2nccc(-c3cc(N4CCOCC4)cc([N+](=O)[O-])c3)n2)cc1,0.11% (inactive)
5,O=S(=O)(NCc1cccnc1)c1ccc(-n2cnnn2)cc1,-8.13% (inactive)
6,CC(C)(C)NCC(=O)Nc1c2c(nc3ccccc13)N(Cc1ccccc1)CC2,63.8% (active)
7,Cc1nc(NC2CC2)cc(-c2ccc(F)cc2)n1,52.6% (active)
8,CN(C)CC(C)(C)CNCc1nnc(-c2ccccc2)o1,56.2% (active)
9,CCOC(=O)COc1cccc2c1CCN(Cc1ccccc1)C2=O,-3.19% (inactive)
10,O=C(C1CCN(c2nc3ccccc3n3cccc23)CC1)N1CCN(c2ccccn2)CC1,10.7% (inactive)
11,N#C/C(=C(/O)c1cc(-c2ccccc2)nc2ccccc12)c1nc2ccccc2[nH]1,-0.49% (inactive)
12,CC(c1ccccn1)N(CCN(C)C)C(=S)Nc1ccccc1F (configuration not stated),58% (active)
13,CCN(CC)C(=O)C1CCCN(c2cccc(C(=O)NCCOc3ccccc3)c2)C1 (configuration not stated),17.9% (inactive)
14,COc1ccc(CN[C@H]2C[C@H]3C(=O)N[C@@H](C(C)C)C(=O)N3C2)cc1,16% (inactive)
15,COc1cc(-c2cn[nH]c2)ccc1C(=O)NCC(C)c1cccs1 (configuration not stated),0.52% (inactive)
16,O=C1c2ccccc2C(=O)N1CCSc1nc2sc3c(c2c(=O)n1-c1ccccc1)CCCC3,-1.49% (inactive)
17,COc1ccc(N2CCN(Cc3ccc(Br)s3)CC2)cc1,71.6% (active)
18,CN(c1ccccc1)C(C(=O)Nc1ccc2c(c1)OCCO2)c1ccccc1 (configuration not stated),17.5% (inactive)
19,FC(F)(F)c1cc(-c2cnc3c(NCc4cccnc4)nccn23)cc(C(F)(F)F)c1,-11.6% (inactive)
20,COc1ccc(Br)cc1CN1CCN(CCOCCO)CC1,66.6% (active)
21,NC(=O)c1c(NC(=O)CCC(=O)OCC(=O)Nc2ccccc2Cl)sc2c1CCC2,-2.18% (inactive)
22,CC[C@@H]1NC(=O)[C@H]2CN(C(=O)NCc3ccccc3)CCN2C1=O,75.7% (active)
23,CSc1ccccc1C(=O)NCc1c(C)ncc2c1CCN(C(=O)c1cc(C)oc1C)C2,12.3% (inactive)
24,Fc1ccc(-c2cccc3ccc(N4CCN(c5ncccn5)CC4)nc23)cc1,2.86% (inactive)
25,Cc1csc(-c2cnc3ccc(NCCc4cccnc4)nn23)c1,-21.5% (inactive)

row,Structure (SMILES),inhibition
1,CCOC(=O)c1c(NC(=O)C(C)Sc2nnc(CNC(=O)c3ccc(C)c([N+](=O)[O-])c3)n2CCc2ccccc2)sc2c1CCC2 (configuration not stated),-9.22% (inactive)
2,CC(C)NC(=O)/C=C/c1cccc([N+](=O)[O-])c1,-4.32% (inactive)
3,COc1ccc(CN2CCc3nnc(C4CCCO4)n3CC2)c(OC)c1OC (configuration not stated),-1.23% (inactive)
4,COCCNc1cc(-c2ccc(F)cc2)nc(C)n1,14.6% (inactive)
5,Fc1ccccc1OCCCCn1cncn1,20.2% (inactive)
6,COc1ccc(NC(=O)c2cc(C3CC3)on2)cc1,-14% (inactive)
7,CC(C)c1c(O)nc(SCC(=O)NC(C)(C)C)[nH]c1=O,9.94% (inactive)
8,CN1CCN(c2cc(NCCCC(=O)O)c3c4c(onc24)-c2ccccc2C3=O)CC1,10.3% (inactive)
9,Cc1nc(C(C)N(C)C(=O)Cn2cc(NC(=O)CCOc3ccccc3)cn2)c(C)s1 (configuration not stated),-7.45% (inactive)
10,Cc1nn(C(=O)N2CCOCC2)c(C)c1Br,13.6% (inactive)
11,Cc1cccc(CN2CCN(C3CCCCC3)CC2)c1,33.7% (inactive)
12,COc1ccc(C2CC(C(F)(F)F)n3nc(C(=O)Nc4cccc(C)c4)cc3N2)cc1OC (configuration not stated),-3.27% (inactive)
13,COc1cc(C2C3=C(Nc4[nH]c(=O)[nH]c(=O)c42)C(=O)CC(C)(C)C3)ccc1O (configuration not stated),-4.39% (inactive)
14,c1ccc(C(Sc2nnc(COc3ccc(C4CCCCC4)cc3)n2-c2ccccc2)c2ccccc2)cc1,15.4% (inactive)
15,O=C(CCc1ccc2c(c1)OCO2)N1CCC(c2[nH]ncc2-c2ccccc2)CC1,-0.09% (inactive)
16,Oc1c(C(c2cccnc2)N2CCOCC2)ccc2cccnc12 (configuration not stated),73.7% (active)
17,O=C(Nc1ccc2c(c1)OCO2)C(c1ccccc1)N1CCC(Cc2ccccc2)CC1 (configuration not stated),-8.34% (inactive)
18,CCOC(=O)c1c(NC(=O)CSc2nnc(CNC(=O)c3cccc(OC)c3)n2C)sc2c1CCCCC2,-18.6% (inactive)
19,O=C(Nc1nccs1)C(c1ccccc1)c1ccccc1,-0.78% (inactive)
20,CCN1C(=O)C(C)(C)COc2ccc(NC(=O)COc3ccc4ccccc4c3)cc21,8.12% (inactive)
21,Cc1ccccc1NC(=O)C(=O)N1CCCCC1,-9.16% (inactive)
22,CC(=O)c1cccc(-c2nc(C)cc(NCc3nc4ccccc4[nH]3)n2)c1,-6.7% (inactive)
23,C=CCN=Cc1c(C)[nH]n(-c2ccc([N+](=O)[O-])cc2)c1=O,0.33% (inactive)
24,CC(C)CC(=O)N1CCc2ccccc21,5.19% (inactive)
25,O=C(NC1CSC/C1=N\Nc1cc([N+](=O)[O-])cc([N+](=O)[O-])c1)c1ccccc1 (configuration not stated),18% (inactive)

row,Structure (SMILES),inhibition
1,Cc1ccc(S(=O)(=O)NC(=NC(CC(=O)O)C(=O)O)c2ccccc2)cc1 (configuration not stated),-0.64% (inactive)
2,O=C(O)CCC(C(=O)O)N1C(=O)/C(=C\c2ccco2)SC1=S (configuration not stated),62.6% (active)
3,Cc1cc(NC(=O)CCC(=O)N(CC(=O)NC2CCCC2)c2ccc(F)cc2)no1,-6.06% (inactive)
4,O=C(c1ccccc1)N1CCN(C2CCCC2)CC1,52.8% (active)
5,C[C@@H](OCc1ccccc1)[C@@H]1NC(=O)[C@H]2CN(Cc3ccc4ncccc4c3)CCN2C1=O,15.9% (inactive)
6,C/C(=N/NC(=O)Cc1cccs1)c1ccc(Br)cc1,7.44% (inactive)
7,COc1ccc(/C(O)=C/c2nc3cc(C)ccc3oc2=O)cc1OC,3.89% (inactive)
8,O=C(Nc1nc2ccccc2s1)C(Cc1ccccc1)N1C(=O)c2ccccc2C1=O (configuration not stated),-3.65% (inactive)
9,O=[N+]([O-])c1cccc(C(c2nnnn2-c2cccc(Cl)c2)N2CCCCC2)c1 (configuration not stated),7.91% (inactive)
10,Cn1c(=NC(=O)COc2ccccc2)sc2cc(S(C)(=O)=O)ccc21,52.2% (active)
11,Cc1ccc(OCC(=O)N/N=C/c2cc(C)ccc2O)cc1,15.3% (inactive)
12,COc1ccc2[nH]c3c(c2c1)CCOC31CCN(C(=O)CC2(CC(=O)O)CCCC2)CC1,-10.7% (inactive)
13,O=C(CC1(c2ccccc2F)CC(=O)N(C2CCCCC2)C1=O)N1CCOCC1 (configuration not stated),-8.12% (inactive)
14,C1=CC2CC1CC2CN1CCN(Cc2c[nH]c3ccccc23)CC1 (configuration not stated),64.4% (active)
15,COc1ccccc1NC(=O)CN1C(=O)C2CC=C(Cl)CC2C1=O (configuration not stated),2.72% (inactive)
16,Cc1nc2ccccn2c1/C(O)=C1\C(=O)C(=O)N(Cc2ccccc2)C1c1cccnc1 (configuration not stated),66.2% (active)
17,Cc1ccc(N2C(=O)c3ccc(C(=O)NN4C(=O)c5ccccc5C4=O)cc3C2=O)cc1C,9.89% (inactive)
18,c1cc2c(cc1CN1CCN(C3CCCC3)CC1)OCO2,62.8% (active)
19,O=C(c1ccc2c(c1)C(=O)N(Cc1cccnc1)C2=O)c1ccc2c(c1)C(=O)N(Cc1cccnc1)C2=O,104% (active)
20,CCOc1ccccc1N1C(=O)c2nccnc2C1=O,1.76% (inactive)
21,O=[N+]([O-])c1c(Cl)cc(Cl)c2nsnc12,1.42% (inactive)
22,Cc1ccc(S(=O)(=O)N(CCC(=O)NCC2CCCO2)Cc2c(Cl)cccc2Cl)cc1 (configuration not stated),-0.49% (inactive)
23,NCC1CCN(Cc2ccccc2Cl)CC1,21.9% (inactive)
24,CCn1c(=O)c2ccccc2n2c(SCC(=O)Nc3nccs3)nnc12,0.8% (inactive)
25,O=C(O)C1C2C=CC(O2)C1C(=O)Nc1nccs1 (configuration not stated),81.7% (active)

row,Structure (SMILES),inhibition
1,O=S(=O)(NCC(c1ccc2c(c1)OCO2)N1CCOCC1)c1cccs1 (configuration not stated),1.27% (inactive)
2,CCOc1ccc2[nH]c(=O)c(CN(CCO)C(=O)c3ccco3)cc2c1,6.48% (inactive)
3,COc1cccc(CN2CCN(CCOCCO)CC2)c1OC,-6.67% (inactive)
4,N#Cc1ccc(/C=N/NC(=O)c2cc([N+](=O)[O-])cc([N+](=O)[O-])c2)cc1,66.5% (active)
5,Cc1nc2sc3c(c2c(=O)n1/N=C/c1ccccc1[N+](=O)[O-])CCCC3,-7.66% (inactive)
6,CS(=O)(=O)N(Cc1ccccc1)c1ccccc1C(=O)N1CCCCCC1,-12% (inactive)
7,CC1CCCCC1NC(=O)CSc1nnc(-c2ccncc2)n1CCCN(C)C (configuration not stated),85.7% (active)
8,CCCCC(C(=O)O)N1C(=O)/C(=C2/C(=O)N(C(C)=O)c3ccccc32)SC1=S (configuration not stated),6.57% (inactive)
9,Cc1nc2c(ccc3nc(NC(=O)c4ccc([N+](=O)[O-])o4)sc32)s1,-9.59% (inactive)
10,Cc1ccc(OCC(=O)N2CCC(C(=O)O)CC2)cc1C,6.47% (inactive)
11,O=C(O)c1ccc(/C=N/Nc2ccc3ccccc3n2)cc1,10.5% (inactive)
12,CC(=O)NS(=O)(=O)c1ccc(-c2ccc(/C=C3/C(=O)N(CCCO)C(=O)C(C#N)=C3C)o2)cc1,3.37% (inactive)
13,CC(=O)Oc1ccccc1C(=O)Nc1ccc(Cl)c(Cl)c1,0.46% (inactive)
14,COCCN1C(=O)/C(=C/c2cc(OC)c(O)c([N+](=O)[O-])c2)SC1=S,14.8% (inactive)
15,COCCn1nnnc1C(c1ccc(F)cc1)N1CCN(c2ccccc2OC)CC1 (configuration not stated),-3.53% (inactive)
16,Cc1ccccc1-n1c(SCC(=O)Nc2ccc(C(N)=O)cc2)nnc1-c1ccncc1,24.8% (inactive)
17,O=[N+]([O-])c1ccccc1CN1CCN(Cc2ccccc2C(F)(F)F)CC1,67.3% (active)
18,O=C(CC1OC(=O)c2ccccc21)OCC(=O)c1ccc(F)cc1 (configuration not stated),18.3% (inactive)
19,CC(C)(C)n1nnnc1C(c1ccc2ncccc2c1)N1CCSCC1 (configuration not stated),65.2% (active)
20,Cc1ccc(NC(=O)CN2CCN(c3ccccn3)CC2)cc1F,8.15% (inactive)
21,Cc1ccc(/C=C(\C#N)C(N)=O)c(C)c1,6.24% (inactive)
22,Cc1ccc(S(=O)(=O)N2CCN(Cc3ccc(F)cc3)CC2)cc1,49.5% (inactive)
